# PubChem BioAssay AID1159580 (chemical genetic matrix, 2015)
# Where “and” joins values, the source holds several entries; their conditions need not be identical. Equal entries are not always repeated. The campaign covered roughly 5,500 compounds. About 2,000 (36%) were called active. About 18% were inconclusive and are not listed. No stated cut-off is given here; in the data, active means normalized growth mostly below about 0.91 (no sharp cut-off); inconclusive means no clear call, values can overlap the other calls; inactive means mostly above about 0.92. This is one part of the list.
# Assay: chemical genetic growth profiling, strain panel (AID 1159580);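 further: tested at 20 µM; growth read once vehicle control cultures reached saturation at 30 °C; 1 = growth at the plate median or of vehicle wells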
# Settings: S. cerevisiae deletion strains, growth OD
smiles,measurement,setting,value
CCOc1cccc(C(=O)c2ccc(O)c(O)c2O)c1,normalized growth,"locus YAL021C, strain ccr4, stronger effect = lower value",0.601 (active)
same,normalized growth,"locus YAL026C, strain drs2, stronger effect = lower value",0.813 (active)
same,normalized growth,"locus YAL030W, strain snc1, stronger effect = lower value",0.928 (active)
same,normalized growth,"locus YBL061C, strain skt5, stronger effect = lower value",0.888 (active)
same,normalized growth,"locus YBR009C, strain hhf1, stronger effect = lower value",0.879 (active)
same,normalized growth,"locus YBR021W, strain FUR4, stronger effect = lower value",0.898 (inactive)
same,normalized growth,"locus YBR023C, strain chs3, stronger effect = lower value",0.806 (active)
same,normalized growth,"locus YBR171W, strain sec66, stronger effect = lower value",0.918 (inactive)
same,normalized growth,"locus YBR229C, strain ROT2, stronger effect = lower value",0.938 (inactive)
same,normalized growth,"locus YBR231C, strain swc5, stronger effect = lower value",0.783 (active)
same,normalized growth,"locus YBR279W, strain paf1, stronger effect = lower value",0.933 (inactive)
same,normalized growth,"locus YCL011C, strain gbp2, stronger effect = lower value",0.941 (inactive)
same,normalized growth,"locus YCL016C, strain dcc1, stronger effect = lower value",0.963 (inactive)
same,normalized growth,"locus YCL029C, strain bik1, stronger effect = lower value",0.776 (active)
same,normalized growth,"locus YCL061C, strain MRC1, stronger effect = lower value",0.933 (inactive)
same,normalized growth,"locus YCL069W, strain vba3, stronger effect = lower value",0.975 (inactive)
same,normalized growth,"locus YCR088W, strain abp1, stronger effect = lower value",0.969 (inactive)
same,normalized growth,"locus YDL005C, strain med2, stronger effect = lower value",0.974 (inactive)
same,normalized growth,"locus YDL035C, strain GPR1, stronger effect = lower value",0.804 (active)
same,normalized growth,"locus YDL040C, strain nat1, stronger effect = lower value",0.963 (inactive)
same,normalized growth,"locus YDL074C, strain BRE1, stronger effect = lower value",0.67 (active)
same,normalized growth,"locus YDL101C, strain DUN1, stronger effect = lower value",0.752 (active)
same,normalized growth,"locus YDL185W, strain tfp1, stronger effect = lower value",0.586 (active)
same,normalized growth,"locus YDL192W, strain arf1, stronger effect = lower value",0.815 (active)
same,normalized growth,"locus YDR001C, strain nth1, stronger effect = lower value",0.955 (inactive)
same,normalized growth,"locus YDR069C, strain doa4, stronger effect = lower value",0.566 (active)
same,normalized growth,"locus YDR101C, strain arx1, stronger effect = lower value",0.889 (active)
same,normalized growth,"locus YDR137W, strain rgp1, stronger effect = lower value",0.643 (active)
same,normalized growth,"locus YDR159W, strain sac3, stronger effect = lower value",0.84 (active)
same,normalized growth,"locus YDR162C, strain NBP2, stronger effect = lower value",0.672 (active)
same,normalized growth,"locus YDR195W, strain ref2",0.99 (inactive)
same,normalized growth,"locus YDR297W, strain sur2, stronger effect = lower value",0.916 (active)
same,normalized growth,"locus YDR318W, strain mcm21, stronger effect = lower value",0.877 (active)
same,normalized growth,"locus YDR334W, strain swr1, stronger effect = lower value",0.886 (active)
same,normalized growth,"locus YDR335W, strain msn5, stronger effect = lower value",0.84 (active)
same,normalized growth,"locus YDR388W, stronger effect = lower value",0.923 (active)
same,normalized growth,"locus YDR392W, strain spt3, stronger effect = lower value",0.807 (inactive)
same,normalized growth,"locus YDR502C, strain sam2, stronger effect = lower value",0.791 (active)
same,normalized growth,"locus YEL003W, strain gim4, stronger effect = lower value",0.839 (active)
same,normalized growth,"locus YEL037C, strain rad23, stronger effect = lower value",0.925 (inactive)
same,normalized growth,"locus YEL061C, strain CIN8 (second series), stronger effect = lower value",0.955 (inactive)
same,normalized growth,"locus YER015W, strain faa2, stronger effect = lower value",0.89 (active)
same,normalized growth,"locus YER016W, strain bim1, stronger effect = lower value",0.953 (inactive)
same,normalized growth,"locus YER110C, stronger effect = lower value",0.979 (inactive)
same,normalized growth,"locus YER111C, strain swi4, stronger effect = lower value",0.815 (active)
same,normalized growth,"locus YER155C, strain BEM2 (second series), stronger effect = lower value",0.847 (active)
same,normalized growth,"locus YER155C, strain BEM2, stronger effect = lower value",0.858 (active)
same,normalized growth,"locus YER167W, strain BCK2, stronger effect = lower value",0.909 (inactive)
same,normalized growth,"locus YFR010W, strain ubp6, stronger effect = lower value",0.84 (active)
same,normalized growth,"locus YGL078C, strain dbp3, stronger effect = lower value",0.956 (inactive)
same,normalized growth,"locus YGL086W, strain mad1, stronger effect = lower value",0.782 (active)
same,normalized growth,"locus YGL167C, strain pmr1, stronger effect = lower value",0.935 (inactive)
same,normalized growth,"locus YGL173C, strain kem1, stronger effect = lower value",0.766 (active)
same,normalized growth,"locus YGL227W, strain vid30, stronger effect = lower value",0.984 (inactive)
same,normalized growth,"locus YGL240W, strain doc1, stronger effect = lower value",0.978 (inactive)
same,normalized growth,"locus YGL248W, strain PDE1, stronger effect = lower value",0.792 (active)
same,normalized growth,"locus YGL253W, strain hxk2, stronger effect = lower value",0.901 (active)
same,normalized growth,"locus YGR135W, strain pre9, stronger effect = lower value",0.777 (active)
same,normalized growth,"locus YGR252W, strain gcn5, stronger effect = lower value",0.77 (inactive)
same,normalized growth,"locus YHR013C, strain ard1, stronger effect = lower value",0.81 (active)
same,normalized growth,"locus YHR027C, strain rpn1, stronger effect = lower value",0.83 (active)
same,normalized growth,"locus YHR030C, strain SLT2, stronger effect = lower value",0.978 (inactive)
same,normalized growth,"locus YHR079C, strain IRE1 (second series), stronger effect = lower value",0.859 (active)
same,normalized growth,"locus YHR079C, strain IRE1, stronger effect = lower value",1.02 (inactive)
same,normalized growth,"locus YHR094C, strain hxt1, stronger effect = lower value",0.965 (inactive)
same,normalized growth,"locus YHR129C, strain ARP1, stronger effect = lower value",0.761 (active)
same,normalized growth,"locus YHR142W, strain chs7, stronger effect = lower value",0.776 (active)
same,normalized growth,"locus YHR200W, strain rpn10, stronger effect = lower value",0.859 (active)
same,normalized growth,"locus YIL066C, strain RNR3, stronger effect = lower value",0.8 (active)
same,normalized growth,"locus YIL073C, strain SPO22, stronger effect = lower value",0.654 (active)
same,normalized growth,"locus YIL125W, strain kgd1, stronger effect = lower value",0.951 (inactive)
same,normalized growth,"locus YIR030C, strain dcg1, stronger effect = lower value",0.958 (inactive)
same,normalized growth,"locus YJL092W, strain hpr5, stronger effect = lower value",0.97 (inactive)
same,normalized growth,"locus YJL095W, strain BCK1 (second series), stronger effect = lower value",0.867 (active)
same,normalized growth,"locus YJL095W, strain BCK1, stronger effect = lower value",0.603 (active) and 0.961 (inactive)
same,normalized growth,"locus YJL115W, strain asf1, stronger effect = lower value",0.971 (inactive)
same,normalized growth,"locus YJL129C, strain trk1, stronger effect = lower value",0.936 (inactive)
same,normalized growth,"locus YJL134W, strain LCB3, stronger effect = lower value",0.932 (inactive)
same,normalized growth,"locus YJL154C, strain vps35, stronger effect = lower value",0.959 (inactive)
same,normalized growth,"locus YJL164C, strain tpk1, stronger effect = lower value",0.811 (active)
same,normalized growth,"locus YJL166W, strain qcr8, stronger effect = lower value",0.872 (active)
same,normalized growth,"locus YJL168C, strain set2, stronger effect = lower value",0.964 (inactive)
same,normalized growth,"locus YJL187C, strain SWE1 (second series), stronger effect = lower value",0.42 (active)
same,normalized growth,"locus YJL187C, strain SWE1, stronger effect = lower value",0.895 (active)
same,normalized growth,"locus YJR066W, strain TOR1, stronger effect = lower value",0.981 (inactive)
